This note sets out measurements from PubChem BioAssay (NCI).

About 83,000 compounds went through this panel and 20% of them were active in at least one assay; those are over-represented in the sample as a whole.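 Treatment: one concentration, 48 hours, 96-well format. Scoring: percent growth, with anything below 10 considered active.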 Values without a mark were called inactive. Active and inactive are the calls of the source.

Holding throughout (experiment): NCI-60 one-dose screen, 48 h (100 = growth as untreated, 0 = no growth, -100 = all killed)
One assay has as its system SK-MEL-2 melanoma. The conditions noted are these: 10 µM.
The next assay deals with EKVX NSCLC. The following applies: 10 µM.
For another assay, the system named is SN12C renal. The conditions noted are these: 10 µM.
Another assay relates to TK-10 renal. The following applies: 10 µM unless noted.
A further assay concerns ACHN renal. The conditions noted are these: 10 µM.
For another assay, the system named is CAKI-1 renal. The following applies: 10 µM.
The next assay concerns A498 renal. The following applies: 10 µM.
Another assay deals with CCRF-CEM leukemia. The conditions noted are these: 10 µM.
In the next assay the test system is MOLT-4 leukemia. The following applies: 10 µM.
Another assay concerns UO-31 renal. The conditions noted are these: 10 µM.

Take `c1c(-c2cc(C3CC3)[nH]n2)n[nH]c1C1CC1`: the growth was 104% in the assay with SK-MEL-2 melanoma; 76.6% in the assay with EKVX NSCLC; 102% in the assay on SN12C renal; 106% with TK-10 renal; 99.3% in the assay with ACHN renal; 97.6% in the assay on CAKI-1 renal. In addition, the results for the growth in the assay with A498 renal, in the assay with CCRF-CEM leukemia and with MOLT-4 leukemia were 97.6%, 67% and 95.2%, respectively.
Take `CNC(=S)NC(C)(C)C`: the growth in the assay on SK-MEL-2 melanoma was 122%; in the assay on EKVX NSCLC it was 96.2%; with SN12C renal it was 102%; in the assay on TK-10 renal, 96.8%; in the assay on ACHN renal, 108%; with CAKI-1 renal, 92.6%. Also, the growth with A498 renal was 112%; with CCRF-CEM leukemia, 88.6%; in the assay on MOLT-4 leukemia it was 106%.
On to `CCC(C#N)(CC)c1ccccc1`, for which the growth is 105% in the assay with SK-MEL-2 melanoma; 105% with EKVX NSCLC; 98% in the assay on SN12C renal; 108% in the assay with TK-10 renal; 103% in the assay on ACHN renal; 113% in the assay on CAKI-1 renal. Also, the values for the growth in the assay with A498 renal, with CCRF-CEM leukemia and in the assay on MOLT-4 leukemia were 111%, 102% and 107%, respectively.
As to `c1ccc(/C(=N\N=C(/c2ccccc2)c2cccs2)c2cccs2)cc1`, the growth is 89.1% in the assay on SK-MEL-2 melanoma; 98% in the assay with EKVX NSCLC; 71.2% in the assay on UO-31 renal; 104% in the assay with TK-10 renal; 89.8% in the assay on ACHN renal; 89.9% in the assay on CAKI-1 renal. For the same compound, the growth in the assay with A498 renal was 102%; in the assay on MOLT-4 leukemia it was 91.9%.
Consider `Clc1ccc(-c2nnc(-c3cccc4ccccc34)o2)cc1`, for which the growth in the assay with SK-MEL-2 melanoma is 96.4%; in the assay with EKVX NSCLC, 34%; in the assay on UO-31 renal it was 41.4%; with TK-10 renal, 95.3%; with ACHN renal, 90%; in the assay with CAKI-1 renal, 81.6%. Moreover, the growth with MOLT-4 leukemia is 104%.
For the compound `CC(=O)C1CCCCC1`, the growth in the assay with SK-MEL-2 melanoma was 106%; in the assay with SN12C renal it was 97.5%; in the assay on UO-31 renal, 92.8%; with TK-10 renal, 99.5%; in the assay with ACHN renal it was 97.3%; in the assay on CAKI-1 renal, 90.8%. Also, the growth with A498 renal was 99.1%.
For the compound `CN(C)Cc1cc(C(C)(C)CC(C)(C)C)ccc1O`, the growth with SK-MEL-2 melanoma was 71.1%; in the assay with EKVX NSCLC, 98.4%; in the assay on UO-31 renal, 76.2%; in the assay on TK-10 renal, 99.8%; in the assay with ACHN renal it was 82.4%; in the assay with CAKI-1 renal it was 90.7%. In addition, the growth in the assay with A498 renal is 116%; in the assay with CCRF-CEM leukemia, 99.6%; with MOLT-4 leukemia, 86.4%.
Turning to `Nc1nc2c(c(-c3nc(N)nc4c3CCc3ccccc3-4)n1)CCc1ccccc1-2`, the growth with SK-MEL-2 melanoma is 134%; with EKVX NSCLC, 89.9%; with SN12C renal, 102%; in the assay on TK-10 renal it was 131%; in the assay with ACHN renal it was 95.1%; in the assay with CAKI-1 renal, 76.9%. In addition, the growth in the assay with A498 renal is 125%; in the assay with CCRF-CEM leukemia, 107%; with MOLT-4 leukemia, 115%.
`CC(C)=C(NC(=O)c1ccccc1)C(=O)O`: the growth in the assay on SK-MEL-2 melanoma is 98.3%; with EKVX NSCLC it was 118%; in the assay with UO-31 renal, 101%; in the assay on TK-10 renal it was 106%; with ACHN renal, 106%; in the assay with CAKI-1 renal, 103%. Further, the growth was 90.5% in the assay with A498 renal, 7.71% (active) in the assay on CCRF-CEM leukemia and 12.1% in the assay with MOLT-4 leukemia.
In the case of `CC(C)NC(=O)OCc1c(COC(=O)NC(C)C)c(-c2ccc(Cl)c(Cl)c2)n2c1SCC2`, the growth is 37.8% in the assay with SK-MEL-2 melanoma; 62.4% with EKVX NSCLC; 36.4% in the assay on SN12C renal; 6.38% (active) in the assay on TK-10 renal; 18.1% in the assay on ACHN renal; -11.5% (active) in the assay on CAKI-1 renal. Besides, the growth in the assay with CCRF-CEM leukemia was 24.9%; in the assay on MOLT-4 leukemia, 17.1%.
Turning to `CCCCCCCCOC(=O)c1ccccn1`, the growth in the assay on SK-MEL-2 melanoma is 103%; in the assay on EKVX NSCLC, 107%; in the assay with SN12C renal it was 96.4%; in the assay on TK-10 renal it was 102%; in the assay with ACHN renal it was 103%; in the assay with CAKI-1 renal, 111%. Also, the growth was 104% in the assay on A498 renal and 116% with MOLT-4 leukemia.
Consider `C=CCc1cc(C(C)=O)cc(OC)c1O`, for which the growth in the assay with SK-MEL-2 melanoma was 130%; with EKVX NSCLC it was 100%; in the assay with SN12C renal, 105%; in the assay with TK-10 renal it was 102%; with ACHN renal, 121%; with CAKI-1 renal, 98.2%. The growth with A498 renal was 100%; in the assay with CCRF-CEM leukemia, 106%; in the assay on MOLT-4 leukemia, 98%.
Turning to `Cc1cc2ccccc2c(O)c1C#N`, the growth in the assay on SK-MEL-2 melanoma is 112%; in the assay with EKVX NSCLC, 108%; with SN12C renal, 95.3%; in the assay on TK-10 renal, 110%; with ACHN renal, 99.1%; in the assay with CAKI-1 renal, 115%. For the same compound, the growth in the assay with A498 renal was 107%; in the assay on CCRF-CEM leukemia, 104%; with MOLT-4 leukemia, 108%.
As to `CCCCC1(CC)COC(CCC)OC1` (centres undefined), the growth in the assay with SK-MEL-2 melanoma is 104%; in the assay with EKVX NSCLC, 93.1%; in the assay with SN12C renal, 97.6%; in the assay with TK-10 renal, 101%; in the assay on ACHN renal, 99.2%; in the assay on CAKI-1 renal it was 84.2%. Besides, the growth in the assay with A498 renal was 127%; with CCRF-CEM leukemia it was 102%; in the assay on MOLT-4 leukemia, 103%.
